Test results taken from PubChem BioAssay (NCATS).
Results filed as inconclusive are left out. Where a call stands in place of a potency, no number is given. The source made the active and inactive calls. Unless noted, the call rests on the fitted dose curve; in most records, active means well fitted curve in the direction sought with a large enough effect; inconclusive means small, poorly fitted or top-dose-only effect, or another doubt; inactive means no such curve, though single readings can be large; an effect the other way counts as inactive or inconclusive.

Experiments:
[1] = biological target: M-phase phosphoprotein 8 (Homo sapiens) (UniProt Q99549); test: qHTS Validation Assay for Inhibitors for MPP8 Chromodomain Interactions with Methylated Histone Tails (AID 488949); conditions: AlphaScreen MPP8 binding to H3K9me3 peptide; series mostly up to 57.1 µM;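 further: AlphaScreen signal from MPP8 chromodomain bound to biotinylated H3K9me3 peptide; top concentration of the series differs between compounds; nearly all actives have a fitted effect of over 55% in size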
Chain of M-phase phosphoprotein 8 (Homo sapiens) (Q99549 whole entry, looked up): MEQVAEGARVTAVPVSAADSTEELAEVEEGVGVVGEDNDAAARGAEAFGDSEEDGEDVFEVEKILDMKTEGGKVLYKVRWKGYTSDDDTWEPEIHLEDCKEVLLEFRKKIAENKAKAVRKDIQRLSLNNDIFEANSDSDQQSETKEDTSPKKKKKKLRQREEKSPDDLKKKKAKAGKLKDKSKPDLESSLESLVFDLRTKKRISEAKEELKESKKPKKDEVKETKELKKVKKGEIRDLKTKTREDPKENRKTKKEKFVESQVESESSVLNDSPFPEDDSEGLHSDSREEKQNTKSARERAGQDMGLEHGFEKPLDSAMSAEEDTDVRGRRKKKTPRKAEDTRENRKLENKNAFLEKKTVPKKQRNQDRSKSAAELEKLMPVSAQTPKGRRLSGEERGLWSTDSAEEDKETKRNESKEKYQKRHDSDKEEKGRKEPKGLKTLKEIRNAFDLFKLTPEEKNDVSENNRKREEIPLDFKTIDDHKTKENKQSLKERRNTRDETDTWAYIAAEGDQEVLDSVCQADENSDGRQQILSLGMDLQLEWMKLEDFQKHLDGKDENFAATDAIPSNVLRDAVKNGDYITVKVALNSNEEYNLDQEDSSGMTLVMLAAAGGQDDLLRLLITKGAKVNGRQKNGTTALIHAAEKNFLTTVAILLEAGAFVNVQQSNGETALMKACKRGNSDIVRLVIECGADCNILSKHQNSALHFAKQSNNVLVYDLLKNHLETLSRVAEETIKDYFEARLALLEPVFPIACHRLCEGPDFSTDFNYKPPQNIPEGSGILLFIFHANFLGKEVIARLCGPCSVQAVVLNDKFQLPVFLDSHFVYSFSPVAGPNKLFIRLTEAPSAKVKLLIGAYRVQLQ
Outline: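 AlphaScreen read-out: streptavidin donor and nickel chelate acceptor beads (final 10 ug/mL), 30 min in the dark at RT. Complex of 50 nM MPP8 and 50 nM b-H3(1-18)K9me3 peptide had been exposed to compounds for 30 min beforehand.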

[2] = biological target: Chromobox protein homolog 1 (Homo sapiens) (UniProt P83916); test: qHTS Validation Assay for Inhibitors of HP1-beta Chromodomain Interactions with Methylated Histone Tails (AID 488953); conditions: HP1-beta chromodomain / methylated histone peptide binding assay; series mostly up to 114 µM;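 further: loss of AlphaScreen luminescence from HP1-beta binding biotinylated H3K9me3 peptide; nearly all actives have a fitted effect of over 50% in size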
Outline: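 50 nM HP1-beta + 50 nM biotin-H3(1-18)K9me3, PBS pH 7.4, 0.01% Tween-20, 30 min RT; compound added, 30 min RT; AlphaScreen beads 10 ug/mL final, 30 min dark; luminescence read.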

[3] = biological target: Methanococcus maripaludis chaperonin (MmCpn) (UniProt Q6LX38); test: High-Throughput Screening for Modulators of Cytosolic Chaperonin Activity: MmCpn Primary Screen (AID 488978); conditions: Purified MmCpn ATPase activity, ADP HTRF detection, 10 min; series mostly up to 76.9 µM;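 further: 50 nM MmCpn enzyme hydrolysing 30 µM ATP at 37 °C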
Outline: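 ADP formation read by HTRF Transcreener, 665/590 nm emission after 320 nm excitation. Enzyme: archaeal chaperonin at 50 nM final; substrate ATP 30 uM final; 10 min, 37C, after 5 min compound preincubation at RT.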

[4] = biological target: Transient receptor potential cation channel subfamily V member 1 (Homo sapiens) (UniProt Q8NER1); test: HTS Assay for Compounds that Act as Enhancers of the Vanilloid Receptor 1 (AID 488979); conditions: TRPV1-expressing cells, enhancer of channel activity, stimulated with capsaicin at EC20; series mostly up to 41.7 µM
Outline: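 TRPV1 cells loaded with Fluo-8 calcium dye; compound added and Ca2+ signal (ex 480/em 520 nm) followed 3 min, then capsaicin at EC20 added and read 2 more min to detect enhancement.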

[5] = biological target: Thyrotropin receptor (Homo sapiens) (UniProt P16473); test: qHTS Assay for Antagonists of the Thyroid Stimulating Hormone Receptor (AID 488980); conditions: TSHR-expressing cells, cAMP antagonist read-out; series mostly up to 57.5 µM
Chain of Thyrotropin receptor (Homo sapiens) (P16473 whole entry, looked up): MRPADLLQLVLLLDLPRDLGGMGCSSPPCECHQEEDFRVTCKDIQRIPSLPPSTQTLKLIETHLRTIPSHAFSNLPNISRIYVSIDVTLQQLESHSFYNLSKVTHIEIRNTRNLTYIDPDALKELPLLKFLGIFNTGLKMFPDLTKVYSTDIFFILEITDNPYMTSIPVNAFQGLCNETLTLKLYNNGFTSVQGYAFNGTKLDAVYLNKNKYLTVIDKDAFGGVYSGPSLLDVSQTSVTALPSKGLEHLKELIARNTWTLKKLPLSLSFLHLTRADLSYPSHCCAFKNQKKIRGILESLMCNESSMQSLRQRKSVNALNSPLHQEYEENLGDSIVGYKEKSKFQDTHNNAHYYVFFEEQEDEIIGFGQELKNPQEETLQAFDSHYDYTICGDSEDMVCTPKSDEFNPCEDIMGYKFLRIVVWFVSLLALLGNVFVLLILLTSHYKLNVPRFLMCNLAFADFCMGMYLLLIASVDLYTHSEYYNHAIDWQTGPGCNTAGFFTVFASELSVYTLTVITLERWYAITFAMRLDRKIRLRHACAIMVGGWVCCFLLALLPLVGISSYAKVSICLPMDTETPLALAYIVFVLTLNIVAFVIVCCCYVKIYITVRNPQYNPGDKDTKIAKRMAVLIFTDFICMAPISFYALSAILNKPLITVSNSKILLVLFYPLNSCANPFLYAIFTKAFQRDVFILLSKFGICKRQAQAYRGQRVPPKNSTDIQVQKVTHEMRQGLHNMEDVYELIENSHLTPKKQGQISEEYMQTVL
Outline: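 TSHR-HEK293 cells; 70 uM RO 20-1724 PDE inhibitor; compound + EC80 TSH (4 nM final); anti-cAMP cryptate antibody/cAMP-d2 in lysis buffer, 30 min RT; HTRF 665/620 nm read.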

[6] = biological target: D(1A) dopamine receptor (Homo sapiens) (UniProt P21728); test: HTS Assay for Allosteric Agonists of the Human D1 Dopamine Receptor: Primary Screen for Agonists (AID 488981); conditions: Inducible HEK293 T-REx D1 cells, calcium-flux fluorescence, 180 s kinetic; series mostly up to 41.8 µM; further: potency means the concentration at half of the fitted maximal effect
Chain of D(1A) dopamine receptor (Homo sapiens) (P21728 whole entry, looked up): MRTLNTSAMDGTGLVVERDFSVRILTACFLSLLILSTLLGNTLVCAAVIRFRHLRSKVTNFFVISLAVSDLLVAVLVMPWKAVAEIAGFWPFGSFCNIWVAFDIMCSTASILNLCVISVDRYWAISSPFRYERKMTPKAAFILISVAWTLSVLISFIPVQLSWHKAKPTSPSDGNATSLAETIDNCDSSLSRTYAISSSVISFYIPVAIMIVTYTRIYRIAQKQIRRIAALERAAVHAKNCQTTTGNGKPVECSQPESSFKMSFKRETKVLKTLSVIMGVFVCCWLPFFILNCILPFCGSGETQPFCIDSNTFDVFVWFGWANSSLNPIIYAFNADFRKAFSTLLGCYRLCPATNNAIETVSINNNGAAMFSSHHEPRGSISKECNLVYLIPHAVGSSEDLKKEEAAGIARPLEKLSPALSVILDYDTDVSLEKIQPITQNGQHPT
Outline: (§1)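 Tetracycline-induced HEK293 Trex D1 cells with forced coupling to calcium, loaded with no-wash calcium dye; kinetic fluorescence read 180 s after compound addition for agonism, then a further 180 s after an EC20 dopamine challenge for potentiation.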

[7] = biological target: D(1A) dopamine receptor (Homo sapiens) (UniProt P21728); test: HTS Assay for Allosteric Agonists of the Human D1 Dopamine Receptor: Primary Screen for Antagonists (AID 488983); conditions: D1 receptor cell assay, antagonist mode, qHTS titration; series mostly up to 41.8 µM;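 further: calcium flux response to an EC80 dopamine challenge measured with no-wash dye; nearly all actives have a fitted effect of over 65% in size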; further: potency means the concentration at half of the fitted maximal effect
Outline: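 Cells are induced with tetracycline and incubated overnight at 30 C, then loaded with calcium dye for 30 to 90 minutes at room temperature. Compound addition is followed by a 180 s read, then an EC80 dopamine addition and another 180 s read.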

[8] = Validation screen for small molecules that induce genotoxicity in human embryonic kidney (HEK293T) cells expressing luciferase-tagged ELG1 (AID 493106); conditions: luminescence; series mostly up to 46.1 µM
Outline: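 Luminescence from an ELG1-luciferase fusion serves as the read-out, rising when genetic stress elevates ELG1 protein. HEK293T reporter cells (2,000 per well) received 23 nL compound, incubated 16 hr at 37 °C, then ONE-Glo for 30 min at room temperature.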

[9] = biological target: ATPase family AAA domain-containing protein 5 (Homo sapiens) (UniProt Q96QE3); test: Validation screen for small molecules that inhibit ELG1-dependent DNA repair in human embryonic kidney (HEK293T) cells expressing luciferase-tagged ELG1 (AID 493107); conditions: HEK293T ELG1-luciferase level, luminescence, 5-fluorouridine co-treatment, 16 h; series mostly up to 46.1 µM;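 further: cells co-treated with the DNA-damaging agent 5-fluorouridine alongside compound; inhibitors lower the ELG1-luciferase luminescence signal; nearly all actives have a fitted effect of over 70% in size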
Outline: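 Luminescence from ONE-Glo, developed 30 min at room temperature, served as read-out of ELG1-luciferase levels. Beforehand, reporter HEK293T cells received 5-fluorouridine plus test compound for 16 hr at 37 °C.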

[10] = biological target: Thyrotropin-releasing hormone receptor (Homo sapiens) (UniProt P34981); test: qHTS for Small Molecule Agonists and Allosteric Enhancers of Human TRH Receptor: Validation Screen for Agonists (AID 493127;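 active means calcium activation more than 3 SD above the typical response in the agonist read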;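 further: intracellular calcium rise by fluo-8 fluorescence before TRH EC20 addition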); conditions: TRH receptor agonist cell assay; at 2 µM; stronger effect = higher value
Outline: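 Cells 2000/well, 10% FCS, 18 h 33.5C/5% CO2 → fluo-8 Ca dye, RT 30 min–1.5 h → FDSS baseline 10 × 1 s → compound added → 230 cycles (1 s/cycle) agonist mode. TRH controls.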

[11] = Nrf2 qHTS screen for inhibitors: Validation (AID 493153; active means well fitted inhibition curve with a large enough effect in the main read-out, with a control signal flat, not every such curve was filed as active); conditions: A549 ARE-Fluc reporter, 18-24 h; viability change: measured here: cytotoxicity max response; luciferase luminescence, at 46.1 µM (top of the series)
Outline: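 Luminescence from an ARE-firefly luciferase reporter in A549 cells gives Nrf2 inhibition; an earlier CellTiter-Fluor fluorescent read flags cytotoxicity. Cells in 5% FBS OPTI-MEM received compound dilution series for 18-24 h at 37°C.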

[12] = qHTS for Inhibitors of Cell Surface uPA Generation: Validation Assay (AID 493164); conditions: mouse cells, plasminogen activation; series mostly up to 38.3 µM
Outline: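 RAW 264.7 cells (4000/well) were plated overnight, then exposed for 18 h at 37 C, 5% CO2 to compounds in a 7-point 1:5 titration (2.45 nM–38.3 uM final). Intracellular ATP was read by ATP-Lite luminescence.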

[13] = biological target: Galactokinase (Homo sapiens) (UniProt P51570); test: qHTS Validation Assay for Inhibitors of Human Galactokinase (GALK) (AID 493189); conditions: purified human GALK enzyme activity, qHTS 7-point titration; series mostly up to 57.5 µM
Chain of Galactokinase (Homo sapiens) (P51570 whole entry, looked up): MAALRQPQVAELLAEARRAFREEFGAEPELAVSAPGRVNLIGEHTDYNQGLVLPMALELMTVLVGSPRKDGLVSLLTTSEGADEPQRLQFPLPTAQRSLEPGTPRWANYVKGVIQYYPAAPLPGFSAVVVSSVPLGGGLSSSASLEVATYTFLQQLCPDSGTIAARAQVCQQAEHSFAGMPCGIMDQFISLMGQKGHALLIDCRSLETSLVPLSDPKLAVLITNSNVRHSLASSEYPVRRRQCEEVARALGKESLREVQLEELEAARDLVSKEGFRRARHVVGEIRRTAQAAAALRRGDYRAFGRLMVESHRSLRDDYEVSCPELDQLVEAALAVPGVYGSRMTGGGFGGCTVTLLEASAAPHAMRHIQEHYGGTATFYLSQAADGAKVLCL
Outline: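 Luminescence from leftover ATP (Kinase-Glo Plus, 10 min) served as read-out after a 1 h room-temperature reaction of 5 nM GALK, 100 uM galactose and 35 uM ATP at pH8.0.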

[14] = Validation screen for small molecules that induce DNA re-replication in SW480 colon adenocarcinoma cells (AID 504364); conditions: DNA re-replication phenotype (high-content imaging); series mostly up to 46.1 µM
Outline: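 250 cells/well; compound pinned in; 48 hr, 37 C, 5% CO2; Hoechst added, 40 min; nuclear fluorescence imaged, 405 ex / 500-530 em; re-replication scored as increase in high-intensity nuclei.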

[15] = biological target: Peptidyl-prolyl cis-trans isomerase NIMA-interacting 1 (Homo sapiens) (UniProt Q13526); test: qHTS Validation Assay to Find Inhibitors of Pin1 (AID 504536; active means well fitted inhibition curve with a large enough effect in the polarisation, with a control signal flat, not every such curve was filed as active; the % refers to the polarisation); conditions: Pin1 fluorescence polarization peptide binding assay; series mostly up to 57.5 µM
Chain of Peptidyl-prolyl cis-trans isomerase NIMA-interacting 1 (Homo sapiens) (Q13526 whole entry, looked up): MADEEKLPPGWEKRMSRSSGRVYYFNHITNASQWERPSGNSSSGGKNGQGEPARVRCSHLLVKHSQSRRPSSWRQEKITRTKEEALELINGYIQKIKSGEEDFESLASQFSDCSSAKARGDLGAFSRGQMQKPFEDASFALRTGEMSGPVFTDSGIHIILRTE
Outline: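 Fluorescence polarization competition: compounds (titration) displace HiFluor-488-labeled Pin1-1b peptide from Pin1 (0.3 uM final) in pH 7.5 HEPES buffer with DTT, 10 min at room temperature; %Activity normalized to no-enzyme wells, curves fitted.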

[16] = biological target: Phosphoglycerate kinase, glycosomal (Trypanosoma brucei brucei) (UniProt P07378); test: qHTS Validation Assay to Find Inhibitors of Phosphoglycerate Kinase (AID 504547); conditions: enzymatic PGK inhibition, coupled luminescence read-out; series mostly up to 57.5 µM
Chain of Phosphoglycerate kinase, glycosomal (Trypanosoma brucei brucei) (P07378 whole entry, looked up): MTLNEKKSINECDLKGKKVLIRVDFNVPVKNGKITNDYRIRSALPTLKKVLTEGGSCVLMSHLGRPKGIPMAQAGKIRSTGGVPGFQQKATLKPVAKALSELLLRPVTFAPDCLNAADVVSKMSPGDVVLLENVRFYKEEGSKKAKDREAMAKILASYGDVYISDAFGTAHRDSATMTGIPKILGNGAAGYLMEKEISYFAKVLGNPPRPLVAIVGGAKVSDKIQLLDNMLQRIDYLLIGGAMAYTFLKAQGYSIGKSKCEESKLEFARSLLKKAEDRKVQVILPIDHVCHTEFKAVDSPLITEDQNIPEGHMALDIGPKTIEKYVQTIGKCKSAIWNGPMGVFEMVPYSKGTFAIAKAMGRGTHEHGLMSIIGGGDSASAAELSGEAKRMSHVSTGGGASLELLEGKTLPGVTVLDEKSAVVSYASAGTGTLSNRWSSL
Outline: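 PGK activity was coupled to GAPDH (100nM final), which generates the unstable substrate 1,3-bisphosphoglycerate in-well. Reactions ran 60 minutes at room temperature in 100mM TEA pH 7.6, 5mM MgCl2, 0.01% Tween-20, then Kinase-Glo Plus luminescence was read.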

[17] = biological target: phosphoglycerate mutase (Leishmania major) (UniProt Q4Q090); test: qHTS Validation Assay to Find Inhibitors of Phosphoglycerate Mutase (AID 504548); conditions: biochemical enzyme activity; series mostly up to 57.5 µM
Chain of phosphoglycerate mutase (Leishmania major) (Q4Q090 1-553): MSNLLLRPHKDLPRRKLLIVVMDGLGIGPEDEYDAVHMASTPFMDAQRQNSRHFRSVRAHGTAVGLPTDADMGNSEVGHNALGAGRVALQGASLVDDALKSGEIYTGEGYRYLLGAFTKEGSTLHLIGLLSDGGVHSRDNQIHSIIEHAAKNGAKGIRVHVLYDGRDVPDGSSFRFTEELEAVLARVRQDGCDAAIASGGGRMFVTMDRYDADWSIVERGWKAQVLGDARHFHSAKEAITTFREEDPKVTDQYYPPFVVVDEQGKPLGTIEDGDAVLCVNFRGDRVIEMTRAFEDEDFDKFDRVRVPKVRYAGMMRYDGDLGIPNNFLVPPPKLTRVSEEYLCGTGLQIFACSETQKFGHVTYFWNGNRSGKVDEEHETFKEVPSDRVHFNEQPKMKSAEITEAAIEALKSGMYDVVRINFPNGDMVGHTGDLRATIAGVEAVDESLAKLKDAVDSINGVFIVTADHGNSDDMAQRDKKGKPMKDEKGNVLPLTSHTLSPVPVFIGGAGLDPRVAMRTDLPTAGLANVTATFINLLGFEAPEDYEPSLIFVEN
Outline: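 Lm PGAM at 1.25 nM final with substrate in 100 mM TEA pH 7.6, 5 mM MgCl2, 0.01% Tween-20; 45 min at room temperature. Kinase-GloPlus added, 10 min, end-point luminescence read.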

[18] = biological target: Ubiquitin carboxyl-terminal hydrolase 1 (Homo sapiens) (UniProt O94782); test: Inhibitors of USP1/UAF1: Pilot qHTS (AID 504865); conditions: purified USP1/UAF1, Ub-rhodamine cleavage fluorescence; series mostly up to 114 µM; further: nearly all actives have a fitted effect of over 35% in size; further: potency means the concentration at half of the fitted maximal effect
Chain of Ubiquitin carboxyl-terminal hydrolase 1 (Homo sapiens) (O94782 whole entry, looked up): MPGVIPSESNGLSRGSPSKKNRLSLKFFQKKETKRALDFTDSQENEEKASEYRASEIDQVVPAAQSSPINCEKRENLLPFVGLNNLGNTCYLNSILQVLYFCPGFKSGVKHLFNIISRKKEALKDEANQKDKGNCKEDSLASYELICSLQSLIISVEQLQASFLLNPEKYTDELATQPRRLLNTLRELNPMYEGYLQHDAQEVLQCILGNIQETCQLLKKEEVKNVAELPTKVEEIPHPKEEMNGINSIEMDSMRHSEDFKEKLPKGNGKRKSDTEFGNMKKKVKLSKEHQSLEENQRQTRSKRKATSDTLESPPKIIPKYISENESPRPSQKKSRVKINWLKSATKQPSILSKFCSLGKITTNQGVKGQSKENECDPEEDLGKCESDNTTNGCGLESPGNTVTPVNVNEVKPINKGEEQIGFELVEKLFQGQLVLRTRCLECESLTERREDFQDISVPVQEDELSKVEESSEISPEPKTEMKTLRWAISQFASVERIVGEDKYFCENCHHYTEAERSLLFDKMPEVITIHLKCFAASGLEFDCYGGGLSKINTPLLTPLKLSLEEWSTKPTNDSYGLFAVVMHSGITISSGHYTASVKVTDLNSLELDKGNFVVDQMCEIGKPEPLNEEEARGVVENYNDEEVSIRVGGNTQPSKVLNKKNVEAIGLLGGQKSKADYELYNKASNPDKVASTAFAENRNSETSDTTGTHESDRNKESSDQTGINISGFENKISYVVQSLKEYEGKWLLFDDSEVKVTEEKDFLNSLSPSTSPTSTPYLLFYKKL
Outline: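 1nM USP1/UAF1 + cpd, 15 min RT; start w/ Ub-Rho 150nM final; kinetic FL 480/540 nm, 6 reads q60 s. Buffer 50mM HEPES pH 7.8, 0.5mM EDTA, 1mM TCEP, 0.01% Tween-20, 0.1 mg/ml BSA.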

[19] = biological target: ATP-dependent 6-phosphofructokinase (Trypanosoma brucei brucei) (UniProt O15648); test: qHTS Assay to Find Inhibitors of T. brucei phosphofructokinase: hit validation (AID 492961); conditions: T. brucei PFK, ADP-Glo luminescence; series mostly up to 51.4 µM
Chain of ATP-dependent 6-phosphofructokinase (Trypanosoma brucei brucei) (O15648 whole entry, looked up): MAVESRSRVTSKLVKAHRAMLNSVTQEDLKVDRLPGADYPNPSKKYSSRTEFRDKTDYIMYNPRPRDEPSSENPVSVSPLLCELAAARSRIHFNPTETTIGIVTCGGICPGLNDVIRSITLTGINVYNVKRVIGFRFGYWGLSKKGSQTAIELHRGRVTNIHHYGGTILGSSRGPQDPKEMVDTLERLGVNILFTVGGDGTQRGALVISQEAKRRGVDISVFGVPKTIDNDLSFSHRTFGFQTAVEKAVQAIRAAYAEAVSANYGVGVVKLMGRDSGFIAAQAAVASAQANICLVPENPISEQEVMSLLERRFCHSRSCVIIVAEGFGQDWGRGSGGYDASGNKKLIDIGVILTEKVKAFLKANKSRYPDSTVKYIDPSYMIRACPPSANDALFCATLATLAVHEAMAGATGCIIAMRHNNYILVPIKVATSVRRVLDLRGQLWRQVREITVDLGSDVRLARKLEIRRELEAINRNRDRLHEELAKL
Outline: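 Luminescence from ADP-Glo reports ADP generated as T. brucei PFK (1.25 nM) phosphorylates 0.5 mM fructose-6-phosphate using 0.1 mM ATP. Reactions ran 45 min at room temperature, pH 8.0.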

[20] = biological target: D(1A) dopamine receptor (Homo sapiens) (UniProt P21728); test: HTS Assay for Allosteric Agonists of the Human D1 Dopamine Receptor: Primary Screen for Potentiators (AID 488982); conditions: HEK293 T-REx D1 inducible cells, calcium flux, kinetic fluorescence; series mostly up to 8.37 µM
Outline: as §1

With `NCCCC(=O)O` the outcome [1] was “inactive”, the outcome [2] was “inactive” and the outcome [3] was “inactive”. The outcome [4] was “inactive”, the outcome [5] was “inactive” and the Potency [6] was “inactive”. For the same molecule, the Potency [7] was “inactive”, the outcome [8] was “inactive” and the outcome [9] was “inactive”. For the same molecule, the activation [10] was -0.125% (inactive), the outcome [11] was “inactive” and the viability change [11] was 14.4%. The outcome [12] was “inactive”, the outcome [13] was “inactive” and the outcome [14] was “inactive”. The outcome [15] was “inactive”, the outcome [16] was “inactive” and the outcome [17] was “inactive”. For the same molecule, the Potency [18] was “inactive”.
In the case of `COC1C(OC(=O)/C=C/C=C/C=C/C=C/C(=O)O)CCC2(CO2)C1C1(C)OC1CC=C(C)C` (stereo unspecified), the outcome [19] is reported as “inactive” and the Potency [18] is reported as “inactive”.
With `CN[C@H]1CC[C@@H](c2ccc(Cl)c(Cl)c2)c2ccccc21` the outcome [1] was “inactive”, the outcome [2] was “inactive” and the outcome [3] was “inactive”. For the same molecule, the outcome [5] was “inactive”, the Potency [6] was 11.2 µM (active) and the outcome [20] was “inactive”. For the same molecule, the Potency [7] was 10 µM (active), the outcome [19] was “inactive” and the outcome [8] was “inactive”. For the same molecule, the outcome [11] was “inactive”, the viability change [11] was 1.73% and the outcome [12] was “inactive”. For the same molecule, the outcome [13] was “inactive”, the outcome [14] was “inactive” and the outcome [15] was “inactive”. The outcome [16] was “inactive”, the outcome [17] was “inactive” and the Potency [18] was “inactive”.
In the case of `C1CNCCN1`, the Potency [18] is reported as “inactive”.
In the case of `C=CCNC1=C2C[C@@H](C)C[C@H](OC)[C@H](O)[C@@H](C)/C=C(\C)[C@H](OC(N)=O)[C@@H](OC)/C=C\C=C(/C)C(=O)NC(=CC1=O)C2=O`, the outcome [19] is reported as “inactive”.
In the case of `CCCOc1ccc2nc(NC(=O)OC)sc2c1`, the outcome [19] is reported as “inactive” and the Potency [18] is reported as “inactive”.
With `CN(C)CCCn1cc(C2=C(c3c[nH]c4ccccc34)C(=O)NC2=O)c2ccccc21` the Potency [18] was 50.1 µM (active).
With `O=C(O)CC(O)(CC(=O)O)C(=O)O` the Potency [18] was “inactive”.
In the case of `COc1cc(C[C@H]2C(=O)OC[C@@H]2Cc2ccc(OC)c(OC)c2)ccc1O`, the Potency [18] is reported as “inactive”.
